Results on 8 molecules are retold here after PubChem BioAssay (NCI).

Molecules are shown by their SMILES. The panel holds about 83,000 compounds, 20% with a hit somewhere; the sample as a whole holds those more often.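 48-hour exposure, single concentration, 96-well plates; percent growth endpoint where 0 means no net growth. Active: below 10.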 Values without a mark were called inactive. Calls of active or inactive are those of the source.

Among the test systems are NCI-H23 lung; NCI-H226 lung; NCI-H322M lung; HOP-62 NSCLC; HOP-92 NSCLC; A549/ATCC NSCLC; 786-0 renal; COLO 205 colon; DU-145 prostate; K-562 leukemia; MDA-MB-231 breast; RXF 393 renal; SF-268 CNS; SF-295 CNS; SF-539 CNS; UACC-257 melanoma; M14 melanoma; NCI-H522 lung; MALME-3M melanoma; NCI-H460 lung.
Common to all, as to assay: NCI-60 one-dose screen, 48 h (100 = growth as untreated, 0 = no growth, -100 = all killed)
Holding throughout (conditions): 10 µM unless noted

With `C=C1C(=O)C2CCN1CC2`, the growth was 102% in the assay on NCI-H23 lung; 101% with NCI-H226 lung; 99.5% in the assay with NCI-H322M lung; 101% in the assay on HOP-62 NSCLC; 104% with HOP-92 NSCLC; 97% in the assay on A549/ATCC NSCLC. For the same molecule, the growth with 786-0 renal is 96.2%; in the assay with COLO 205 colon, 102%; in the assay with DU-145 prostate, 103%; with K-562 leukemia, 57.3%; in the assay on MDA-MB-231 breast it was 125%; in the assay with RXF 393 renal, 89.6%. The growth in the assay with SF-268 CNS is 102%; in the assay with SF-295 CNS it was 96.1%; in the assay on SF-539 CNS, 102%; in the assay on UACC-257 melanoma, 108%; in the assay with M14 melanoma, 92.3%.
Take `O=C(O)Cc1ccc(Cl)cc1`: the growth is 114% in the assay with NCI-H23 lung; 96% in the assay on NCI-H226 lung; 108% in the assay with NCI-H322M lung; 86.9% with HOP-62 NSCLC; 38.8% in the assay with HOP-92 NSCLC; 101% in the assay with NCI-H522 lung. Also, the growth in the assay with A549/ATCC NSCLC was 120%; with 786-0 renal it was 93.7%; in the assay on COLO 205 colon, 107%; in the assay with DU-145 prostate, 107%; with K-562 leukemia it was 53.6%; with MALME-3M melanoma it was 102%. Also, the growth is 102% in the assay on MDA-MB-231 breast; 125% in the assay on RXF 393 renal; 105% in the assay on SF-268 CNS; 97.5% in the assay with SF-295 CNS; 99.4% with SF-539 CNS; 111% in the assay on UACC-257 melanoma. Besides, the growth in the assay with M14 melanoma was 93.1%.
Consider `OCC1OC(n2ccc3c2ncn2ncnc32)C(O)C1O` (stereo not given), for which the growth in the assay with NCI-H23 lung was 35.8%; in the assay with NCI-H226 lung, 25.1%; in the assay with HOP-62 NSCLC, 37.3%; in the assay on NCI-H460 lung, 26.5%; with HOP-92 NSCLC, -0.422% (active); in the assay with NCI-H522 lung, 82.7%. The growth in the assay on A549/ATCC NSCLC was 50.6%; with 786-0 renal, 31.9%; with COLO 205 colon it was 35%; in the assay with DU-145 prostate it was 16.9%; in the assay on K-562 leukemia, 18.4%; with MALME-3M melanoma it was 83.7%. Also, the growth with MDA-MB-231 breast was 40.9%; in the assay on RXF 393 renal, 38.3%; in the assay with SF-268 CNS it was 47.4%; with SF-295 CNS, 43.7%; in the assay on SF-539 CNS it was 34.3%; with UACC-257 melanoma, 97.7%. Besides, the growth with M14 melanoma was 51.3%.
In the case of `CCN(CC)c1ccc2nc3ccc(N=Nc4ccc(N(C)C)cc4)cc3[n+](-c3ccccc3)c2c1`, the growth in the assay on NCI-H23 lung was -64.9% (active); with NCI-H226 lung it was -36.9% (active); in the assay with NCI-H322M lung, 25.2%; in the assay on HOP-62 NSCLC, -87.9% (active); in the assay with HOP-92 NSCLC, -14.6% (active); with NCI-H522 lung, -44.9% (active). For the same molecule, the growth in the assay on A549/ATCC NSCLC was 3.32% (active); in the assay on 786-0 renal, -56.8% (active); in the assay on COLO 205 colon, -89.9% (active); with DU-145 prostate, -98% (active); with K-562 leukemia, -4.96% (active); in the assay with MALME-3M melanoma, -54.1% (active). Further, the growth with MDA-MB-231 breast was -46.4% (active); with RXF 393 renal, -87.8% (active); in the assay on SF-268 CNS, 9.77% (active); with SF-295 CNS it was -82.2% (active); in the assay on SF-539 CNS, -69.2% (active); in the assay on UACC-257 melanoma, -52.5% (active). The growth in the assay with M14 melanoma was -75% (active).
For `CCCCCCCCCCC(=O)CCCCCCCCCC`, the growth in the assay with NCI-H23 lung is 102%; in the assay on NCI-H226 lung, 103%; in the assay with NCI-H322M lung, 109%; in the assay with HOP-62 NSCLC it was 92.3%; in the assay with HOP-92 NSCLC, 148%; with NCI-H522 lung it was 96.7%. Further, the growth in the assay with A549/ATCC NSCLC is 98.4%; in the assay on 786-0 renal, 99.1%; in the assay on COLO 205 colon, 107%; in the assay with DU-145 prostate it was 111%; with K-562 leukemia, 103%; in the assay with MALME-3M melanoma, 99.1%. Moreover, the growth is 119% in the assay with MDA-MB-231 breast; 113% with RXF 393 renal; 108% in the assay on SF-268 CNS; 93.7% with SF-295 CNS; 98.1% in the assay with SF-539 CNS; 101% in the assay with UACC-257 melanoma. Also, in the assay on M14 melanoma, the growth was 99.9%.
For the molecule `COC1(OC)C2(Cl)C(Cl)=C(Cl)C1(Cl)C1COCC12` (stereo not given), the growth is 109% with NCI-H23 lung; 93.6% with NCI-H226 lung; 104% in the assay with NCI-H322M lung; 96.5% in the assay with HOP-62 NSCLC; 105% with HOP-92 NSCLC; 79.5% in the assay with NCI-H522 lung. For the same molecule, the growth with A549/ATCC NSCLC is 64%; in the assay with 786-0 renal, 104%; in the assay on COLO 205 colon, 113%; with DU-145 prostate, 102%; with K-562 leukemia it was 97.3%; in the assay on MALME-3M melanoma, 110%. Also, the growth with MDA-MB-231 breast was 105%; with RXF 393 renal, 103%; in the assay on SF-268 CNS it was 108%; in the assay on SF-295 CNS, 102%; with SF-539 CNS, 109%; in the assay on UACC-257 melanoma it was 63.3%. For the same molecule, the growth with M14 melanoma is 100%.
With `O=C(Oc1ccccc1Cl)c1ccc(Cl)cc1Cl`, the growth in the assay with NCI-H23 lung was 101%; in the assay on NCI-H226 lung, 102%; in the assay with NCI-H322M lung, 107%; in the assay on HOP-62 NSCLC, 87.9%; with HOP-92 NSCLC, 103%; in the assay with NCI-H522 lung it was 98.8%. Further, the growth in the assay with A549/ATCC NSCLC was 89.3%; in the assay on 786-0 renal, 95.9%; in the assay on COLO 205 colon, 104%; with DU-145 prostate, 110%; in the assay on K-562 leukemia, 99.6%; in the assay with MALME-3M melanoma it was 103%. Also, the growth with MDA-MB-231 breast was 98.3%; in the assay on RXF 393 renal it was 102%; in the assay on SF-268 CNS, 105%; in the assay on SF-295 CNS, 95.1%; in the assay with SF-539 CNS it was 95.6%; in the assay with UACC-257 melanoma, 94.3%. Moreover, the growth in the assay with M14 melanoma was 98.1%.
Regarding `Cc1cc(CO)c(O)c(CO)c1`, the growth is 121% with NCI-H23 lung; 115% in the assay with NCI-H226 lung; 98.7% with NCI-H322M lung; 107% with HOP-62 NSCLC; 96.4% in the assay on HOP-92 NSCLC; 84.4% in the assay on NCI-H522 lung. Also, the growth with A549/ATCC NSCLC was 103%; in the assay on 786-0 renal it was 107%; in the assay with COLO 205 colon, 114%; in the assay on DU-145 prostate, 115%; in the assay on K-562 leukemia it was 87.3%; with MALME-3M melanoma, 104%. The growth was 108% in the assay with MDA-MB-231 breast; 112% in the assay with RXF 393 renal; 105% in the assay with SF-268 CNS; 109% in the assay with SF-295 CNS; 110% in the assay with SF-539 CNS; 95.8% in the assay with UACC-257 melanoma. Moreover, in the assay with M14 melanoma, the growth is 97.6%.
